Many of the other results were omitted from the sample, so hits are more common in it than they were.
HT1080 IDH1KD tx – HT-1080 IDH1 knockdown cell toxicity (counter line). HT-1080 IDH1 knockdown viability, ATP luminescence, 48 h. Potency, µM (highest dose often 46.1 µM), inactives show top-dose activity, negative = toxicity, hits mostly cytotoxic. hit rate 2% among 360,000. AID 686971;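 note: potency is the fitted concentration of half-maximal effect; 0% = DMSO wells and -100% = cell-free medium wells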
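Knockdown cells (IDH1KD HT-1080) received compounds 2 h after plating at 750 cells/well and were kept 48 h at 37 °C in 5% FBS RPMI. A CellTiter-Glo luminescence read gave % activity for curve fitting.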
IL1B secr inh – blocks inflammasome-driven IL-1 beta release; THP-1 LPS/ATP IL-1B secretion, AlphaLISA, 16 h; hits give low values; activity change, % at 57.5 µM; AID 743279; hit rate 4.7% among 360,000; in the data active = activity change below about -50%; inconclusive = mostly about -30% to -49%
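Secreted IL-1B measured by AlphaLISA bead assay after 16 h compound exposure of THP-1 cells; compounds (final up to 57.5 uM) added 1 h before LPS (250 ng/mL) and ATP (1.25 mM) stimulation; lower signal means less secretion.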
ALOX12 inh – ALOX12 (human) lipoxygenase inhibition; Potency, µM (titrated, usually from 108 µM), for the others: top-dose activity change, negative = inhibition, most hits filed as inhibitors; P18054; hit rate 1.1% among 580,000; purified 12hLO, xylenol orange hydroperoxide absorbance; note: potency is the fitted concentration of half-maximal effect
Target sequence (P18054 whole entry, looked up): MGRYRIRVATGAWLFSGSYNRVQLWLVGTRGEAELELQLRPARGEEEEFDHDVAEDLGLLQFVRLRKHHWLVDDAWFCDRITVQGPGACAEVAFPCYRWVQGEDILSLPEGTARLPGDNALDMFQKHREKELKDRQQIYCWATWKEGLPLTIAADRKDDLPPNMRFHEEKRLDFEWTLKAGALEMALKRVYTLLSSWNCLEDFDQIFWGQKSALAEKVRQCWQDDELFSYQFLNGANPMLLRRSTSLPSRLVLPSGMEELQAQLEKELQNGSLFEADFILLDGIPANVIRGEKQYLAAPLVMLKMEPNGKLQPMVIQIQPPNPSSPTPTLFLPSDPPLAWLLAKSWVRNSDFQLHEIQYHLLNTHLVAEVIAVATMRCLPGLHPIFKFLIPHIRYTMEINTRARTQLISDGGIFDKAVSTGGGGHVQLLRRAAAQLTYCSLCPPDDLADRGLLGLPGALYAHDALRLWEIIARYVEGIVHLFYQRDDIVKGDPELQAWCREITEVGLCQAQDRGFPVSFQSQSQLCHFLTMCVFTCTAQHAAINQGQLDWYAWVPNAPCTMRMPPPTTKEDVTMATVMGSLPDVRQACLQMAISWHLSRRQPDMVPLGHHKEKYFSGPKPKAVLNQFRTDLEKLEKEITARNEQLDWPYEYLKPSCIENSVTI
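Hydroperoxide product was detected by ferrous iron/xylenol orange as the 573 to 405 nm absorbance ratio. Arachidonic acid at 40 uM (final) was turned over for 30 min at room temperature by 150 nM human 12hLO, pH 7.0 Hepes buffer, after 15 min compound preincubation.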
TDP1 cell noCPT – qHTS for Inhibitors of human tyrosyl-DNA phosphodiesterase 1 (TDP1): qHTS in cells in absence of CPT; DT40 Tdp1-/- hTDP1 cells, no CPT, ATP luminescence, 48 h; Potency, µM (top dose mostly 46.2 µM), for inactives: at the top dose activity change, negative = growth inhibition, actives largely listed as inhibitors; hit rate 15% among 420,000; note: potency is the fitted concentration of half-maximal effect; nearly all actives have a fitted effect of over 55% in size
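Chicken DT40 Tdp1-/- cells complemented with human TDP1, screened without camptothecin (DMSO vehicle only), 400 cells/well. Compounds pin-transferred, cells incubated at 37 °C for at least 48 hr. Growth read as ATP-dependent luminescence (CellTiter-Glo, 30 min at RT).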
HT1080-NT tox – kills 2HG-producing HT-1080-NT fibrosarcoma cells; AID 686970; Potency, µM (top dose mostly 46.1 µM), without a hit: at the highest dose activity, negative = less viability, usual class: cytotoxic; hit rate 1.6% among 360,000; HT-1080-NT fibrosarcoma viability, CellTiter-Glo ATP luminescence, 48 h;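 note: NT is the 2HG producing partner of a matched IDH1 knockdown line; potency is the fitted concentration of half-maximal effect; 0% = DMSO-treated cells and -100% = media-only wells without cells; nearly all actives have a fitted effect of over 55% in size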
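Read-out is CellTiter-Glo luminescence after 10 minutes at room temperature, following 48 hours' compound treatment of HT-1080-NT cells (750 cells/well, RPMI, 5% FBS, 37 degrees C).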
TDP1 cell CPT – DT40-hTDP1 cell growth loss with CPT | AID 686979 | hit rate 12% among 420,000 | chicken DT40 Tdp1-/-;hTDP1 cells + 20 nM CPT, ATP luminescence, 48 h | Potency, µM (highest dose often 46.2 µM), for the others: at the highest dose activity change, negative = growth inhibition, hits mostly inhibitors; note: potency is the fitted concentration of half-maximal effect; nearly all actives have a fitted effect of over 55% in size
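Chicken DT40 Tdp1-/- cells stably complemented with human TDP1 were seeded at 400 cells/well in medium containing 20 nM camptothecin, exposed to pin-transferred compounds, and grown at 37 °C for at least 48 hr. Viability was read as ATP luminescence.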
The depositor's hits bear a star; ! = repeats disagree; [ ] = another dose, or the depositor's remark. Unless noted, calls come from the whole dose curve; as a rule, active = well fitted curve in the direction sought with a large enough effect; inconclusive = small, poorly fitted or top-dose-only effect, or another doubt; inactive = no such curve, though single readings can be large; an effect the other way counts as inactive or inconclusive. Unless noted, % is set by controls: 0 for no effect and ±100 for the full control effect.

Results for Cc1ccccc1CNC(=O)Cn1cc2c(n1)-c1c(oc(C(=O)N3CCCC3)c1C)CC2 ?
ALOX12 inh: 0.0%; TDP1 cell noCPT: inconclusive; TDP1 cell CPT: inconclusive

What do the screens show for `Cc1cc2c(c(=O)n1CCc1ccccc1)C(c1cccc(Cl)c1)C(C#N)=C(N)O2` (centres undefined)?
ALOX12 inh: -17.0%

Results for O=C(CN1CCN(c2ccc(F)cc2)CC1)Nc1ccccc1C(=O)NCCc1ccccc1 ?
HT1080 IDH1KD tx: -18.6%; IL1B secr inh: 21.0; ALOX12 inh: 15.2%; TDP1 cell noCPT: 16.4µM*; HT1080-NT tox: -0.6%[9.24 µM]; TDP1 cell CPT: inconclusive

Results for O=C(/C=C/c1ccc(Cl)cc1)Nc1ccccc1N1CCOCC1 ?
HT1080 IDH1KD tx: 11.2%; IL1B secr inh: 0.1; ALOX12 inh: 1.5%; TDP1 cell noCPT: inconclusive; HT1080-NT tox: 12.3%; TDP1 cell CPT: inconclusive

What do the screens show for `COC(=O)c1c(NC(=O)Cc2cccs2)sc2c1CCC(C)C2` (centres undefined)?
HT1080 IDH1KD tx: 8.4%; IL1B secr inh: -83.4*; ALOX12 inh: inconclusive; TDP1 cell noCPT: inconclusive; HT1080-NT tox: -8.2%; TDP1 cell CPT: inconclusive

What do the screens show for `Cc1ccc2nc(C(=O)N3CCN(c4cccc(Cl)c4)CC3)cn2c1`?
ALOX12 inh: 17.1%

How did COc1cccc(C(=O)Nc2cccc(-c3ccccc3)c2)c1 do in these assays?
HT1080 IDH1KD tx: -4.5%; IL1B secr inh: 6.2; ALOX12 inh: 0.0%; TDP1 cell noCPT: inconclusive; HT1080-NT tox: 0.8%; TDP1 cell CPT: inconclusive

What do the screens show for `CCOc1ccc(-c2ccc(C#N)c(SCC(=O)Nc3ccc(F)cc3)n2)cc1`?
ALOX12 inh: -8.6%

How did Cc1csc(NC(=O)c2cc(-c3ccccc3)nc3ccccc23)n1 do in these assays?
HT1080 IDH1KD tx: -24.4%; ALOX12 inh: inconclusive; TDP1 cell noCPT: 14.6µM*; HT1080-NT tox: -23.1%; TDP1 cell CPT: inconclusive

How did CCC(CC)C(C(=O)NCc1ccccc1)N(C)Cc1ccc(Cl)c(Cl)c1 (centres undefined) do in these assays?
HT1080 IDH1KD tx: inconclusive; IL1B secr inh: -9.5; ALOX12 inh: -0.7%; TDP1 cell noCPT: 14.6µM*; HT1080-NT tox: inconclusive; TDP1 cell CPT: 20.6µM*

What do the screens show for `CN(C)C[C@@H]1CN(c2ncccn2)C[C@H]1NS(=O)(=O)Cc1ccc(F)cc1`?
ALOX12 inh: 40.8%

What do the screens show for `C[N+]1(CC(=O)c2ccc(Oc3ccc(C(=O)C[N+]4(C)CCOCC4)cc3)cc2)CCOCC1`?
TDP1 cell noCPT: -17.8%; TDP1 cell CPT: -12.0%

What do the screens show for `CCC(C)c1ccccc1N1CC(C(=O)NCCC2=CCCCC2)CC1=O` (centres undefined)?
HT1080 IDH1KD tx: 0.6%; IL1B secr inh: -3.2; ALOX12 inh: 392.8%; TDP1 cell noCPT: 16.4µM*; HT1080-NT tox: -2.1%; TDP1 cell CPT: 18.4µM*

What do the screens show for `Cc1ccc(C(=O)C(C)Oc2ccc(C#N)cc2)cc1C` (centres undefined)?
ALOX12 inh: -45.7%

How did CCOc1ccc(CC(=O)N2CCC(Cc3nc(-c4ccc(OC)cc4)no3)CC2)cc1OCC do in these assays?
ALOX12 inh: -19.8%

Results for Cc1ccc(Nc2cc(C)nc(-c3ccccc3)n2)cc1 ?
HT1080 IDH1KD tx: -7.8%; IL1B secr inh: -98.3*; ALOX12 inh: -8.7%; TDP1 cell noCPT: -24.6%; HT1080-NT tox: -7.8%; TDP1 cell CPT: inconclusive

How did CN(CCc1ccccn1)S(=O)(=O)c1ccc(F)cc1 do in these assays?
HT1080 IDH1KD tx: -0.7%; IL1B secr inh: 15.3; ALOX12 inh: inconclusive; TDP1 cell noCPT: -20.7%; HT1080-NT tox: 1.6%; TDP1 cell CPT: -9.7%

How did CCc1ccc(-n2c(SCc3ccccc3F)nc3[nH]ncc3c2=O)cc1 do in these assays?
ALOX12 inh: inconclusive; TDP1 cell noCPT: 16.4µM*; TDP1 cell CPT: 20.6µM*

Screening results (PubChem)
